For 63 molecules, activity, negative = inhibition and AC50 results are on record in PubChem BioAssay AID1851 (National Center for Advancing Translational Sciences (NCATS), 2009).

Molecules are shown by their SMILES. Several values for one entry are separate records, joined by “and”; a condition that tells them apart may be missing. Identical values can stand only once. Out of some 16,000 compounds screened, about 5,700 (36%) were called active. About 24% were inconclusive and are not listed. Calls come from the whole dose curve; as a rule, active = well fitted curve in the direction sought with a large enough effect; inconclusive = small, poorly fitted or top-dose-only effect, or effect the other way; inactive = no such curve, though single readings can be large or run the other way. The list shows a part of the results. Where a structure was tested more than once in an assay, its records may differ in their call.

One may read the AC50 as the concentration giving half of the maximal activity seen.
% is set by controls: 0 for no effect and ±100 for the full control effect.

The target in this experiment is Cytochrome P450 1A2 (Homo sapiens) (UniProt P05177). Put plainly: Cytochrome panel assay with activity outcomes. The conditions noted are these: recombinant CYP, pro-luciferin dealkylation, luminescence, p450-cyp1a2; series mostly up to 57.1 µM.
Chain of Cytochrome P450 1A2 (Homo sapiens) (P05177 whole entry, looked up): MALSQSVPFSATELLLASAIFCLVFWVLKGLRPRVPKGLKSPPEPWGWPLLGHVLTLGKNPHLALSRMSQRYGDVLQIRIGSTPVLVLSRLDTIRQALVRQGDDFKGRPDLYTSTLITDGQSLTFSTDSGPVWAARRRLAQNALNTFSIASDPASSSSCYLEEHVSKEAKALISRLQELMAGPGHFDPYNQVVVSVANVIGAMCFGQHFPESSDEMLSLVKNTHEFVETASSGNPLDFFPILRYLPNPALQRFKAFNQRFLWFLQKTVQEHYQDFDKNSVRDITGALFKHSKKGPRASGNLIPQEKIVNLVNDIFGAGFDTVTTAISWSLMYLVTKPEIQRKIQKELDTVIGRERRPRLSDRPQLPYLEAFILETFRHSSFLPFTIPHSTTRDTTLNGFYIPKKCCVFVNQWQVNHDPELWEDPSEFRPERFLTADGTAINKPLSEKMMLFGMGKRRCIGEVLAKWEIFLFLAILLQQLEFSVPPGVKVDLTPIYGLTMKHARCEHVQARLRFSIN
Turning to `C[N+]1(NCC[N@@+]2(C)CCc3ccccc3C2)CCCCC1`, the activity, negative = inhibition was -12.7% [at 11.4 µM] (inactive).
With `Cc1nnc(SCC(=O)N2CC(=O)Nc3ccccc32)n1Cc1ccccc1`, the AC50 result was “inactive”.
`CCOc1cc(C#N)c(NC(=O)c2cccnc2)cc1OCC`: the AC50 is 20 µM (active).
Still for that read-out and setting: the figure for `O=[N+]([O-])c1ccc2c(c1)S(=O)c1ccccc1-2` (stereo not drawn) is 0.2 µM (active).
As to `O=C1C2C3C=CC([C@@H]2C(=O)N1C1CCCCC1)[C@H]1C(=O)N(C2CCCCC2)C(=O)C31` (stereo partly drawn), the AC50 entry was “inactive”.
With `O=C(CCC1CCCCC1)Nc1c2c(nn1-c1ccc(F)cc1)CS(=O)(=O)C2`, the AC50 entry is “inactive”.
For the molecule `Cc1cc(-c2ccccc2)[nH]c(=O)c1S(=O)(=O)c1ccc(Cl)cc1`, the AC50 result is “inactive”.
On the same count and under the same terms, the figure for `O=C(Nc1cccc2[nH]ncc12)c1ccc(F)cc1` is 7.08 µM (active); for `CCC(C)N1C(=O)S/C(=C/c2ccc(Sc3nc4ccccc4[nH]3)o2)C1=O` (stereo not drawn) it is 2 µM (active).
`Cc1cnn(-c2cc(N/N=C/c3ccccc3F)ncn2)c1`: the half-maximal activity concentration (AC50) was 0.562 µM (active).
`COc1ccccc1CN1CCCC2(CCN(C(=O)c3cccn3C)CC2)C1`: the AC50 result was “inactive”.
On to `CCOC(=O)c1cnn(CCOC(=O)C(C)(C)C)c1NC(=O)C(C)(C)C`, for which the AC50 entry was “inactive”.
Take `CC1CCN(c2ccc(S(=O)(=O)Nc3cc(C(=O)O)cc(C(=O)O)c3)cc2[N+](=O)[O-])CC1`: the AC50 result was “inactive”.
Consider `O=C(Nc1nnc(C2CC2)s1)c1ccc(S(=O)(=O)c2ccccc2)cc1`, for which the AC50 entry is “inactive”.
On to `CN(C)S(=O)(=O)c1cccc(NC(=O)COC(=O)c2ccc(Br)o2)c1`, for which the AC50 was 14.1 µM (active).
Consider `COc1ccc(Cc2nc3ccc(S(=O)(=O)N4CCOCC4)cc3[nH]2)cc1OC`, for which the AC50 entry is “inactive”.
On to `Cc1ccc(S(=O)(=O)N[C@H](C(=O)Oc2ccc3c(C(F)(F)F)cc(=O)oc3c2)c2ccccc2)cc1`, for which the concentration at half-maximal activity (AC50) is 1.78 µM (active).
For `COc1cccc(-c2cc(C(F)(F)F)nc(N3CCOCC3)n2)c1`, the AC50 was 0.794 µM (active).
Take `COc1ccccc1-c1cc(-n2ccnc2)ncn1`: the concentration at half-maximal activity (AC50) is 0.316 µM (active).
Consider `Nc1cc(S(=O)(=O)O)cc2ccc(S(=O)(=O)O)cc12`, for which the activity, negative = inhibition was -18.1% [at 2.29 µM] (inactive).
For the molecule `CCC(NC(=O)c1ccccc1NC(=O)c1ccco1)C(=O)NC1CCCCC1` (stereo not drawn), the AC50 entry is “inactive”.
In the case of `CCOc1ccc(CNC(=O)C2CCC(=O)N2C2CCCC2)cc1OC` (stereo not drawn), the AC50 entry was “inactive”.
On the same count and under the same terms, the figure for `Cc1cccc2c1OCC/C2=N\NC(=O)COc1ccccc1` is 2.51 µM (active).
As for `CCN1CCCC1CNC(=O)CCNC(=O)c1cc(OC)c(OC)c(OC)c1` (stereo not drawn), the AC50 result is “inactive”.
Take `CC(C)CN1CCC2(CC1)CCN(C(=O)c1cnccn1)CC2`: the AC50 entry is “inactive”.
As for `CN1[C@@H]2CC[C@H]1CC(OC(c1ccccc1)c1ccccc1)C2` (stereo partly drawn), the AC50 result is “inactive”.
Regarding `Cc1cc(C=O)c(C)n1-c1ccc(NC2CCCC2)c([N+](=O)[O-])c1`, the AC50 was 0.447 µM (active).
Turning to `COCCn1c(=O)c(-c2ccccc2)nc2cnc(Oc3ccccc3)nc21`, the AC50 is 1.58 µM (active).
In the case of `COC(=O)N1CCC2(CC1)CN(C(=O)Nc1ccccc1)C2`, the AC50 entry was “inactive”.
Regarding `CN1C(C(=O)Nc2ccccn2)=C(O)c2ccccc2S1(=O)=O`, the concentration at half-maximal activity (AC50) entry is “inactive and 20 µM (active)”.
In the case of `COc1ccc(-c2noc(N(C)CC(=O)Nc3cccc(C(F)(F)F)c3)n2)cc1`, the half-maximal activity concentration (AC50) was 5.01 µM (active).
Regarding `CCc1ccc(N(C(=O)c2csnn2)C(C(=O)NC(C)(C)C)c2ccncc2)cc1` (stereo not drawn), the AC50 was 22.4 µM (active).
Take `CCC(C)NC(=O)CCS(=O)(=O)c1ccc(Br)s1` (stereo not drawn): the AC50 entry is “inactive”.
Still for that read-out and setting: as for `CC(=O)c1ccc(-n2nnnc2SCC(=O)Nc2cccc(NC(=O)c3ccco3)c2)cc1`, the figure is 0.501 µM (active); as for `Cc1noc(C)c1-c1nccc(NCc2cccnc2)n1`, 0.158 µM (active).
Turning to `O=C(NCCc1ccccc1)C(=O)NN=C1CCCC1`, the half-maximal activity concentration (AC50) was 12.6 µM (active).
Still for that read-out and setting: as for `Cc1noc(C)c1-c1cncnc1NC1CC1`, the entry is “inactive”; as for `COc1ccccc1CNc1ccnc(-c2cccc(C#N)c2)n1`, 0.794 µM (active); as for `O=C(CSc1nc2ccccc2s1)N1c2ccccc2Sc2ccccc21`, 0.708 µM (active).
`O=C(O)c1cccc(OCCO)c1`: the activity, negative = inhibition was -14.7% [at 11.4 µM] (inactive).
For `CCN1C(=O)[C@H]2[C@H]3[C@H](O)[C@H](O)C/C(=N/O[C@@H]4O[C@H](COC(C)=O)[C@@H](OC(C)=O)[C@H](OC(C)=O)[C@H]4OC(C)=O)[C@@H]3CC[C@@H]2C1=O`, the activity, negative = inhibition is -2.53% [at 11.4 µM] (inactive).
As for `CC(=O)[C@@]1(O)CC[C@H]2[C@H]3C[C@@H](C)C4=CC(=O)C=C[C@]4(C)[C@@]3(F)[C@@H](O)C[C@]21C`, the AC50 entry is “inactive”.
Regarding `COCCn1c(=O)c(C)nc2cnc(N3CCN(C)CC3)nc21`, the concentration at half-maximal activity (AC50) was 15.8 µM (active).
As for `CC(C)N(Cc1ccccc1)S(=O)(=O)c1n[nH]c(C(C)(C)C)n1`, the activity, negative = inhibition was 2.16% [at 11.4 µM] (inactive).
Consider `CCn1c(CSCc2ccc(C)cc2)nnc1SCC(=O)NCc1ccccc1`, for which the AC50 result was “inactive”.
With `O=C(CSCc1ccccc1Cl)NN1C(=O)c2ccccc2C1=O`, the AC50 was 14.1 µM (active).
Take `C/C(=N\NC(N)=O)c1ccc(Cl)cc1`: the half-maximal activity concentration (AC50) is 3.16 µM (active).
Consider `CC(=O)[C@H]1CC[C@H]2[C@@H]3C=CC4=CC(=O)CC[C@@]4(C)[C@H]3CC[C@]12C`, for which the AC50 entry was “inactive”.
`O=C(Nc1nc2ccc(F)cc2s1)C1CCCO1` (stereo not drawn): the concentration at half-maximal activity (AC50) was 4.47 µM (active).
With `COc1ccc(NC(=O)C23CC4CC(C2)CC(n2cnc(Br)n2)(C4)C3)c(C)c1`, the AC50 entry was “inactive”.
For the molecule `COc1ccc(C(=O)N2CCC3(CCCN(CC(C)C)C3)CC2)cc1`, the AC50 result was “inactive”.
Regarding `COc1ccc(C2c3c(ncn(CCN4CCOCC4)c3=N)Oc3ccc4ccccc4c32)cc1OC` (stereo not drawn), the AC50 entry was “inactive”.
On the same count and under the same terms, as for `COc1ccc(-n2c(=O)c(CCc3ccccc3)nc3cnc(OC)nc32)cc1`, the figure is 15.8 µM (active); as for `CC(=O)OC1COC(N2CCc3cc([N+](=O)[O-])ccc32)C(OC(C)=O)C1OC(C)=O` (stereo not drawn), “inactive”; as for `O[C@@H](C1=C/C(=C\c2ccncc2)c2ccccc21)c1ccncc1`, 0.1 µM (active).
As to `Cn1c(CN2CCCC2)nc2cc(NC(=O)C3CCCCC3)ccc21`, the AC50 result was “inactive”.
With `CO/N=C(\C)CCN1CCCc2nc(C)c(C)cc21`, the activity, negative = inhibition was 2.07% [at 11.4 µM] (inactive).
In the case of `C[C@@H](N)[C@@H](C)Cc1ccccc1`, the activity, negative = inhibition is -20% [at 11.4 µM] (inactive).
For `CCCc1cc2c(cc1NC(=O)c1ccccc1C)OCO2`, the AC50 is 2.24 µM (active).
Regarding `CCCCCCCCCCCCCCCC(=O)NC(C)C`, the AC50 entry is “inactive”.
The same measure, in the same setting: as for `CSc1ccccc1N1CCN(C(=O)Nc2ccc3c(c2)NC(=O)CO3)CC1`, the entry is “inactive”; as for `CCS(=O)(=O)N1CCC(C(=O)NCc2cccnc2)CC1`, “inactive”.
As for `c1ccc(Oc2cc(-c3ccccc3)ncn2)cc1`, the AC50 is 2.82 µM (active).
